Experimental findings from ChEMBL document CHEMBL3433997, “St. Jude Leishmania screening dataset” (2016) are described below.

Molecules are shown by their SMILES.

Holding throughout (assay type): functional
Test [1] has as its target Solute carrier family 2, facilitated glucose transporter member 1 (Homo sapiens) (UniProt P11166). Put plainly: ST_JUDE_LEISH: Cytotoxicity at 2uM final concentration against transgenic Leishmania Mexicana promastigotes LmGLUT1 that are glucose transport deficient and complemented with the human glucose transporter GLUT1. Activity is measured by DNA content using SYBR green in vitro.

For test [2], the target named is Hexose transporter 1 (Plasmodium falciparum) (UniProt O97467). Put plainly: ST_JUDE_LEISH: Cytotoxicity at 2uM final concentration against transgenic Leishmania Mexicana promastigotes LmPfHT that are glucose transport deficient and complemented with the Plasmodium falciparum hexose transporter. Activity is measured by DNA content using SYBR green in vitro.
Test [3] deals with Glucose transporter (Leishmania mexicana) (UniProt O61059). Nature of the test: ST_JUDE_LEISH: Cytotoxicity at 2uM final concentration against transgenic Leishmania Mexicana promastigotes LmGT2 that are glucose transport deficient and complemented with the L. Mexicana glucose transporter 2. Activity is measured by DNA content using SYBR green in vitro.

Sequence of Solute carrier family 2, facilitated glucose transporter member 1 (Homo sapiens) (P11166 whole entry): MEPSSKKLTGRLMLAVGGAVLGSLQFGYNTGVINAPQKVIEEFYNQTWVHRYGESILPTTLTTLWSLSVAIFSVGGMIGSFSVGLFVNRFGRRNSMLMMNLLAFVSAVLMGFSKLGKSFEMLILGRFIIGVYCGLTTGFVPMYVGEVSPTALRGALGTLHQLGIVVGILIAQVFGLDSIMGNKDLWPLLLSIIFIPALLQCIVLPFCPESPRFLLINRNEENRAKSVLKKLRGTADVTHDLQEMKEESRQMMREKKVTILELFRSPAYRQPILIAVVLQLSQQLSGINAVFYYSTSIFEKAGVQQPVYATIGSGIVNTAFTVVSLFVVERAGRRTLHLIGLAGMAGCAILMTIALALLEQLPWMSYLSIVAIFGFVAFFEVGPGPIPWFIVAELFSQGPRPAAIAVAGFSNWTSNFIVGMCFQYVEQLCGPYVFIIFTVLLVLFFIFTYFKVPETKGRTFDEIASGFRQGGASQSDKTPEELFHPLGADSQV

As usually defined, the inhibition is the drop in the measured response relative to a control, in per cent. In the case of `CCOc1cc(C(=O)Nc2cccnc2)ccc1-c1nc2cc(Cl)c(Cl)cc2[nH]1`, the inhibition in test [1] is 1.75%; in test [2], 0.16%; in test [3], -0.85%.

Turning to `COc1cc(-c2cc(-c3ccc(OCCN(C)C)cc3)[nH]c2-c2ccncc2)ccc1Cl`, the results for the inhibition in test [1], in test [2] and in test [3] were 0.75%, 0.72% and 2.28%, respectively.

Consider `Cc1cccc(Cn2c(C(N)=O)nn(-c3ccc([N+](=O)[O-])cc3C#N)c2=S)c1`, for which the inhibition is 11.5% in test [1], 11.7% in test [2] and 11.7% in test [3].

On to `CC1CN(Cc2ccccc2)CCN1c1ccc(NC(=O)c2cccs2)cc1` (stereo not given), for which the inhibition was 10.9% in test [1], 12.3% in test [2] and 10.8% in test [3].

With `Cc1nc(NC2=NCN(CCCN3CCOCC3)CN2)nc2c(C)cccc12`, the inhibition was 8.37% in test [1], 17.2% in test [2] and 11% in test [3].

Consider `O=C(CCCCCNC(=O)c1ccc(O)c(-c2ccc(Cl)c(Cl)c2)c1)NCCN1CCCCC1`, for which the figures for the inhibition in test [1], in test [2] and in test [3] were 2.71%, 2.46% and 3.45%, respectively.

`COc1cc(NC(=O)c2sc(-c3ccc(Cl)cc3)cc2NC(=O)c2cccc(N(C)C)c2)ccc1OCCN1CCCC1`: the inhibition in test [1] amounted to 0.3%; in test [2], 0.22%; in test [3], 0.53%.

Consider `O=C(NC1CCCCC1)C1CCCN(C(=O)c2ccc(O)c(-c3ccc(Cl)c(Cl)c3)c2)C1` (stereo not given), for which the values for the inhibition in test [1], in test [2] and in test [3] were 0.15%, 1.83% and -0.03%, respectively.

For `FC(F)(F)c1ccc2[nH]c(-c3ccc(-c4cccc(CNCc5ccccc5)c4)s3)nc2c1`, the inhibition in test [1] turned out to be 2.04%; in test [2], 0.97%; in test [3], 1.82%.

For the molecule `CCCN1CCN(CCNc2c3ccccc3nc3ccccc23)CC1`, the values for the inhibition in test [1], in test [2] and in test [3] were 96.4%, 97.2% and 94.2%, respectively.

With `O=C(/C=C/c1ccc(Cl)c(Cl)c1)NCCCCCN1CCC(NC(=O)Nc2cc(Cl)cc(Cl)c2)CC1`, the inhibition came out at 8.59% in test [1], 9.64% in test [2] and 9.93% in test [3].

Turning to `CCn1c(-c2nonc2N)nc2c(-c3cccc(NC(=O)Nc4ccc(C(F)(F)F)cc4)c3)ncc(OCCCN)c21`, the inhibition in test [1] came out at 2.98%; in test [2], 2.48%; in test [3], 3.54%.

In the case of `Cc1cc2c(cc1Cl)N(C(=O)Nc1cc(F)cc(-c3cncnc3)c1)CC2`, the inhibition was 9.04% in test [1], 5% in test [2] and 2.7% in test [3].

With `Cc1nn(CC(O)Cn2c3ccc(Br)cc3c3cc(Br)ccc32)c(C)c1Br` (stereo not given), the inhibition was -0.46% in test [1], -3.23% in test [2] and -0.3% in test [3].

Regarding `Oc1cccc(CCNCCCCCCNCCc2ccc(Cl)cc2)c1`, the values for the inhibition in test [1], in test [2] and in test [3] were 2.27%, 2.44% and 2.3%, respectively.

Regarding `O=C(C=Cc1ccc(Br)cc1)N1CCC(CCN2CCC(c3c[nH]c4ccccc34)CC2)CC1`, the inhibition in test [1] came to 4.46%; in test [2] it was 8.48%; in test [3], 4.25%.

Turning to `CC(C)C[C@H](NC(=O)c1ccc(OCCN2CCOCC2)cc1)C(=O)N[C@H](/C=N/NC(=O)OC(C)(C)C)CCc1ccccc1`, the inhibition came out at 9.41% in test [1], 8.52% in test [2] and 5.94% in test [3].

Turning to `CCCc1cc(NC2CCN(C)CC2)nc(Nc2ccc(F)cc2)n1`, the inhibition in test [1] was 10%; in test [2] it was 6.83%; in test [3], 5.22%.

Turning to `NC(=S)Cc1ccc2c(c1)OCO2`, the inhibition was -0.08% in test [1], -0.33% in test [2] and -0.59% in test [3].

Regarding `CC(C)[C@@H](C(=O)NCc1cccc(C(F)(F)F)c1)N1C(=O)CCC1C(=O)Nc1ccc([N+](=O)[O-])cc1` (stereo not given in full), the inhibition in test [1] came to 2.24%; in test [2], 1.67%; in test [3], 2.73%.

As for `COc1ccc2ncc(F)c(CCN3CCC(NCc4cc(OC)c5c(c4)OCCO5)CC3)c2n1`, the inhibition turned out to be 7.06% in test [1], 6.92% in test [2] and 1.31% in test [3].

`NC1CCN(Cc2ccc(-c3ccc(-c4nc5ccccc5[nH]4)s3)cc2)C1` (stereo not given): the inhibition worked out at 3.97% in test [1], 1.77% in test [2] and 3.21% in test [3].

Take `CCOc1ncccc1CN1CCC(N2CCc3cc(NC(=O)c4ccco4)ccc32)C1` (stereo not given): the inhibition was 0.43% in test [1], -0.71% in test [2] and 1.65% in test [3].

As to `O=C(/C=C/c1ccc(C(F)(F)F)cc1)N1CCC(CCN2CCC(c3c[nH]c4ccccc34)CC2)CC1`, the inhibition stood at 16.8% in test [1], 9.28% in test [2] and 3.39% in test [3].

For `C=CCOC(=O)N1CCC(CNCc2cccc(-c3ccc(-c4nc5ccccc5[nH]4)s3)c2)C1` (stereo not given), the inhibition in test [1] is 1.51%; in test [2], 1.79%; in test [3], 1.26%.

Regarding `O=C(NC1CCCCCC1)C1CCCN(C(=O)c2ccc(O)c(-c3ccc(Cl)c(Cl)c3)c2)C1` (stereo not given), the inhibition amounted to 3.16% in test [1], 2.31% in test [2] and 2.57% in test [3].

For `CCc1cn(C)c2c(N3CCCC3=O)cc(C(=O)N[C@@H](Cc3ccccc3)[C@H](O)CNC(C)(C)c3cccc(C(F)(F)F)c3)cc12`, the figures for the inhibition in test [1], in test [2] and in test [3] were 4.78%, 3.46% and -1.12%, respectively.

Regarding `O=S(=O)(c1c(Cl)cc(Cl)cc1Cl)N1CCCCC(c2ccc(C(F)(F)F)cc2)=N1`, the inhibition in test [1] is 5.69%; in test [2] it was 8.89%; in test [3], 6.28%.

For `CCN1CCCC(CNC(=O)/C(=C/C=C/c2cc3cc(Cl)c(Cl)cc3[nH]2)OC)C1` (stereo not given), the values for the inhibition in test [1], in test [2] and in test [3] were -0.41%, 1.17% and 1.2%, respectively.

Regarding `CCNc1cc(C)nc(Nc2ccc(C)cc2)n1`, the figures for the inhibition in test [1], in test [2] and in test [3] were 25.8%, 7.92% and 5.86%, respectively.

Consider `CCOc1ccc(NC(=O)c2ccc(CN3CCCN(Cc4cccc(O)c4)CC3)cc2)cc1`, for which the results for the inhibition in test [1], in test [2] and in test [3] were 3.91%, 3.89% and 4.11%, respectively.

As for `Oc1ccc2nc(Nc3ccccc3)nc(NCCc3ccccc3)c2c1`, the inhibition in test [1] is 7.22%; in test [2], 6%; in test [3], 5.72%.

Turning to `Cc1nc(N)nc(N)c1CCCOc1cccc(Cl)c1`, the values for the inhibition in test [1], in test [2] and in test [3] were 7.39%, 7.51% and -0.98%, respectively.

Consider `COc1cc(OC)c(OC)cc1C=NN=c1cc(C)[nH]c2ccccc12`, for which the inhibition in test [1] was 1.25%; in test [2], 1.67%; in test [3] it was -1.17%.

As for `CS(=O)(=O)Nc1cccc(-c2cnc3[nH]cc(-c4ccc(CCC(=O)O)cc4)c3c2)c1`, the inhibition in test [1] stood at 2.69%; in test [2], 1.66%; in test [3], 4.76%.
